An excerpt weighted towards active compounds, which were near 19% of everything screened.
DT40 TDP1 CPT: qHTS for Inhibitors of human tyrosyl-DNA phosphodiesterase 1 (TDP1): qHTS in cells in presence of CPT | chicken DT40 Tdp1-/-;hTDP1 cells + 20 nM CPT, ATP luminescence, 48 h | actives 12% (n = 420,000) | Potency, µM (doses to about 46.2 µM), usual class: inhibitors; further: nearly all actives have a fitted effect of over 55% in size
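Chicken DT40 Tdp1-/- cells stably complemented with human TDP1 were seeded at 400 cells/well in medium containing 20 nM camptothecin, exposed to pin-transferred compounds, and grown at 37 °C for at least 48 hr. Viability was read as ATP luminescence.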
IL1B secr inh: qHTS for Inhibitors of Inflammasome Signaling: IL-1-beta AlphaLISA Primary Screen. actives 4.7% (n = 360,000). THP-1 LPS/ATP IL-1B secretion, AlphaLISA, 16 h; active compounds read low. activity change, % at 57.5 µM. AID 743279, 2014; in the data active means activity change below about -50%; inconclusive means mostly about -30% to -49%
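THP-1 cells pretreated 1 hr with compounds (up to 57.5 uM final), then stimulated with LPS (250 ng/mL final) plus ATP (1.25 mM final); secreted IL-1B measured by AlphaLISA after 16 hr, decreased signal indicating inhibition.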
TDP1 cell noCPT: qHTS for Inhibitors of human tyrosyl-DNA phosphodiesterase 1 (TDP1): qHTS in cells in absence of CPT | Potency, µM (titrated, usually from 46.2 µM), usual class: inhibitors | actives 15% (n = 420,000) | AID 686978, 2013 | DT40 Tdp1-/- hTDP1 cells, no CPT, ATP luminescence, 48 h; further: nearly all actives have a fitted effect of over 55% in size
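Chicken DT40 Tdp1-/- cells complemented with human TDP1, screened without camptothecin (DMSO vehicle only), 400 cells/well. Compounds pin-transferred, cells incubated at 37 °C for at least 48 hr. Growth read as ATP-dependent luminescence (CellTiter-Glo, 30 min at RT).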
HT1080NT lethal: qHTS for induction of synthetic lethality in tumor cells producing 2HG: qHTS for the HT-1080-NT fibrosarcoma cell line; actives 1.6% (n = 360,000); HT-1080-NT fibrosarcoma viability, CellTiter-Glo ATP luminescence, 48 h; Potency, µM (titrated, usually from 46.1 µM), hits mostly cytotoxic;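 further: NT is the 2HG producing partner of a matched IDH1 knockdown line; nearly all actives have a fitted effect of over 55% in size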
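HT-1080-NT fibrosarcoma cells (2HG-overproducing), 750 cells/well in RPMI with 5% FBS, dosed after 2 h and incubated 48 h at 37C. CellTiter-Glo luminescence normalized to DMSO and no-cell wells; concentration-response curves fitted and classed.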
HT1080 IDH1KD tx: qHTS for induction of synthetic lethality in tumor cells producing 2HG: qHTS for the HT-1080-IDH1KD cell line | HT-1080 IDH1 knockdown viability, ATP luminescence, 48 h | Potency, µM (doses to about 46.1 µM), usual class: cytotoxic | actives 2% (n = 360,000) | AID 686971, 2013
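In this qHTS, HT-1080 cells depleted of IDH1 are exposed for 48 h at 37 °C to compound titrations. Toxicity is scored from CellTiter-Glo luminescence, with DMSO as full viability and medium alone as none.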
Each line names hits and unclear results; the compound was inactive in the other large screens; ! = a repeat was not active. Unless noted, the call rests on the fitted dose curve; in most records, active means well fitted curve in the direction sought with a large enough effect; inconclusive means small, poorly fitted or top-dose-only effect, or another doubt; inactive means no such curve, though single readings can be large; an effect the other way counts as inactive or inconclusive.

Nc1nc(-c2ccccc2)cn1N	DT40 TDP1 CPT inconclusive, TDP1 cell noCPT inconclusive
Oc1[nH]c(N=C2N=c3ccccc3=N2)c2ccccc12	DT40 TDP1 CPT 0.58µM, IL1B secr inh -98, TDP1 cell noCPT 0.92µM, HT1080NT lethal inconclusive, HT1080 IDH1KD tx inconclusive
Cc1nn(CC(=O)N2CCOCC2)c(=O)c2nn(-c3ccccc3)c(C)c12	none
Brc1cc(Br)c[n+](CCc2ccccc2)c1	DT40 TDP1 CPT 11µM, TDP1 cell noCPT 14µM (no result: IL1B secr inh, HT1080NT lethal, HT1080 IDH1KD tx)
Cc1cc(Br)ccc1OCCCCN1CCCCC1	DT40 TDP1 CPT inconclusive, IL1B secr inh -58, TDP1 cell noCPT inconclusive, HT1080NT lethal 21µM, HT1080 IDH1KD tx inconclusive
C=CCn1c(SCC(=O)c2c(N)n(CCC)c(=O)n(C)c2=O)nc2sc(CC)cc2c1=O	DT40 TDP1 CPT 6.5µM, TDP1 cell noCPT 5.8µM
COC(=O)C1=C(C)NC(=S)NC1c1ccc(-c2cccc(Cl)c2)o1 (centres undefined)	none
COc1cc(C(=O)OCC(=O)Nc2cc(S(=O)(=O)N3CCOCC3)ccc2C)ccc1OCC(C)C	TDP1 cell noCPT inconclusive
CC(=O)NCCNC(=O)C1Cc2c(-c3cccc(NC(C)=O)c3)ccnc2O1 (centres undefined)	HT1080NT lethal inconclusive
O=C(/C(=C/O)N=Nc1ccccc1)c1ccncc1	DT40 TDP1 CPT inconclusive, TDP1 cell noCPT inconclusive, HT1080NT lethal inconclusive
CSc1nc2ncc(C#N)cn2n1	none
CCOC(=O)Cc1nn(Cc2nc(-c3ccc(C)cc3)cs2)c(=O)c2ccccc12	TDP1 cell noCPT inconclusive, HT1080NT lethal 16.4µM
CCOc1ccc2nc(CN3CCN(Cc4ccsc4)C(CCO)C3)ccc2c1 (centres undefined)	DT40 TDP1 CPT inconclusive, TDP1 cell noCPT 18µM
CCc1ccc(-c2ccc3nnc(SCC(=O)Nc4cccc(C(C)=O)c4)n3n2)cc1	TDP1 cell noCPT inconclusive (no result: IL1B secr inh, HT1080NT lethal, HT1080 IDH1KD tx)
CSc1ncc(C(=O)Nc2ccc(C)c(Cl)c2)c(-c2ccccc2)n1	DT40 TDP1 CPT 23µM, TDP1 cell noCPT inconclusive (no result: IL1B secr inh, HT1080NT lethal, HT1080 IDH1KD tx)
CCOc1ccc(C(=O)NCCC(=O)NCCCC(=O)O)cc1	none
Cc1ccc(/C=C/c2nc3ccccc3[nH]2)cc1	DT40 TDP1 CPT 10µM, TDP1 cell noCPT 13µM (no result: IL1B secr inh, HT1080NT lethal, HT1080 IDH1KD tx)
O=C(NC(c1ccc(F)cc1)c1ccc2ccccc2n1)C1CCN(Cc2ccc(Oc3ccccc3)cc2)CC1 (centres undefined)	DT40 TDP1 CPT inconclusive, IL1B secr inh -75.1, TDP1 cell noCPT inconclusive, HT1080 IDH1KD tx inconclusive
N#Cc1cn(CCCOc2ccccc2)c2ccccc12	DT40 TDP1 CPT 9.2µM, TDP1 cell noCPT 23µM
Cc1cc(C)c(-c2csc(Cc3nc(-c4cc5ccccc5oc4=O)cs3)n2)cc1C	DT40 TDP1 CPT 18µM, TDP1 cell noCPT 15µM
CC(C)OCCCN1CN(S(=O)(=O)c2ccccc2)c2nc3ccccc3nc21	TDP1 cell noCPT inconclusive
Cc1ccccc1C(=O)N1CCC(N2CCN(Cc3ccc(F)cc3)C(=O)C2=O)CC1	none (no result: IL1B secr inh, HT1080NT lethal, HT1080 IDH1KD tx)
COc1ccc(-n2c(-c3ccco3)nc3c(cnn3-c3ccccc3C)c2=O)cc1	DT40 TDP1 CPT inconclusive, TDP1 cell noCPT 23µM
COC(=O)c1c(C)oc(C)c1S(=O)(=O)N1CCOCC1	none
CCc1ccc(N2C=C(C(=O)OC)C(c3ccc(OC)cc3)C(C#N)=C2N)cc1 (centres undefined)	DT40 TDP1 CPT inconclusive, HT1080NT lethal inconclusive, HT1080 IDH1KD tx inconclusive
CCOC(=O)c1cc(-c2ccccc2)n(CCC(=O)NC(C)CC)c1C (centres undefined)	IL1B secr inh inconclusive
COc1ccc2nc(SCC(=O)N3CCCCCC3)c(C#N)cc2c1	DT40 TDP1 CPT inconclusive, IL1B secr inh inconclusive, TDP1 cell noCPT 16.4µM

Compound activity: PubChem, National Center for Advancing Translational Sciences (NCATS)
